Bioassay records as filed in PubChem BioAssay.
Rows were chosen to be rich in hits. Some 21% of all compounds tested hit in one or more screens of this group.
Shiga toxin inh – Shiga toxin inhibition; Vero cells, Shiga toxin protein synthesis inhibition reporter; inhibition, % at 38.7 µM; actives 9.2% (n = 290,000); AID 2315; in the data active means inhibition mostly above about 28%, no sharp cut-off; inactive means mostly below about 43%
Pf growth 48h – P. falciparum growth inhibition at 48 hours (one generation) | P. falciparum luciferase growth in erythrocytes, 48 h | Potency, µM (top dose mostly 28.7 µM), actives largely listed as inhibitors | actives 5.9% (n = 310,000) | AID 504832
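Parasite viability was followed by luminescence of a genomically integrated firefly luciferase. Cultures held 0.1% parasitemia at 2% hematocrit (final), incubated under 5% CO2 at 37 C.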
CHX counter-1 – counter-screen hit for Shiga toxin inhibitors, cycloheximide. max response, %. cell reporter, cycloheximide protein synthesis inhibition counterscreen. actives 12% (n = 300,000); in the data active means max response mostly above about 13%, no sharp cut-off; inactive means mostly below about 14%; further: read at 38.3 µM for the half of the compounds with a filed dose
Pf growth 96h – P. falciparum growth inhibition at 96 hour, primary screen for plastid delayed-death inhibitors; AID 504834; Potency, µM (highest dose often 28.7 µM), most hits filed as inhibitors; actives 6.9% (n = 320,000); P. falciparum luciferase reporter growth, 96 h
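96 h incubation, 37 C, 5% CO2, of luciferase-reporter P. falciparum-infected RBCs (2% hematocrit, 0.05% parasitemia final) with test compounds; endpoint luminescence.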
HCV inh – HCV inhibition. Huh7.5.1 HCVcc-Cre infection, luciferase reporter, 44 h. Potency, µM (doses to about 41.8 µM), hits mostly inhibitors. actives 3.4% (n = 340,000)
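Cells (1,000/well) were plated 4 h before compound, then infected with HCVcc-Cre virus (~0.5 moi). After 44 h further culture, infection was read as luciferase luminescence following a 15 min substrate incubation at room temperature.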
AMA1-RON2 inh – disrupts binding of P. falciparum AMA1 to RON2; Potency, µM (series often up to 58.2 µM), most hits filed as inhibitors; AlphaScreen AMA1-biotinylated RON2 peptide binding; actives 0.2% (n = 360,000); further: nearly all actives have a fitted effect of over 45% in size
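AMA1 (3D7) with his tag at 25 nM final met compounds first, then biotinylated RON2 peptide at 25 nM; detection used donor plus acceptor beads, 10 µg/mL apiece, read by AlphaScreen after 30 min at room temperature.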
CHX counter-2 – counter-screen for Shiga toxin inhibitors: cycloheximide protein synthesis block. Cycloheximide counterscreen, protein synthesis reporter, Shiga toxin assay. shares compounds with Shiga toxin inh. actives 3% (n = 510). AID 2318. Potency, µM (doses to about 38.3 µM), most hits filed as activators; calls by dose curve
Numbers stand for hits; 0 = inactive; ? = inconclusive; - = not tested or not shown; + = active, no number; [ ] = dose if it differs, or a comment. Unless noted, the call rests on the fitted dose curve; in most records, active means well fitted curve in the direction sought with a large enough effect; inconclusive means small, poorly fitted or top-dose-only effect, or another doubt; inactive means no such curve, though single readings can be large; an effect the other way counts as inactive or inconclusive.

SMILES	Shiga toxin inh	Pf growth 48h	CHX counter-1	Pf growth 96h	HCV inh	AMA1-RON2 inh	CHX counter-2
COc1ccc(C2C(C(=O)c3sc(C)nc3C)=C(O)C(=O)N2CCN(C)C)cc1OC (stereo not drawn)	0	0	0	-	?	0	-
COC(=O)c1ccc(CSCc2ccc(C(=O)OC)o2)o1	38	0	0	0	0	0	0
O=C(COc1ccc(Br)cc1CNCCc1ccccc1)NCc1ccccc1	40	?	0	?	?	0	0
COC(=O)C(O)(c1ccc(N(C)S(=O)(=O)c2ccccc2)cc1)C(F)(F)F (stereo not drawn)	84	0	0	?	0	0	?
Cc1cccc(Cn2cc(SCC(=O)Nc3nccs3)c3ccccc32)c1	23	?	0	?	0	0	?
CC(=O)c1ccc(NC(=O)C(C)Sc2nnc(C3CCCCC3)o2)cc1 (stereo not drawn)	47	0	0	?	-	-	0
CCCCOC(=O)c1ccc(N=Nc2c(C)c(C#N)c(O)[nH]c2=O)cc1	47	0	0	0	0	0	?
CC(=O)Nc1ccc2c(c1)CCCC2	20	0	0	0	0	0	0
COc1ccccc1C(C(=O)c1ccccc1)c1ccc(O)cc1 (stereo not drawn)	-	-	-	-	-	0	-
COCCCNC(=O)c1ccc2c(=O)n(Cc3ccccc3OC)c(=S)[nH]c2c1	0	?	0	0	?	0	-
COc1ccc(NC(=O)C2CCN(S(=O)(=O)c3ccc(Cl)c(C(F)(F)F)c3)CC2)cn1	-	-	-	-	-	0	-
O=C(NCCCO)/C(=C\c1ccco1)NC(=O)c1ccco1	38	0	0	?	0	0	0
Cc1cc(=O)[nH]c(N/N=C/c2c(F)c(F)c(F)c(F)c2F)n1	0	-	0	0	0	0	-
COc1ccc(NC(=O)c2ccccc2[N+](=O)[O-])cc1	40	0	0	?	0	0	0
COC(=O)c1c(NC(=O)CN2C(=O)C(=O)N(C(C)C)C2=O)sc(C)c1C	-	?	-	0	0	0	-
O=C(N/C(=C/c1ccc(Cl)cc1)c1nc2ccccc2[nH]1)c1ccco1	0	0	0	0	0	0	-
CCNC(=S)NNC(=O)c1cccnc1	0	0	0	0	0	0	-
O=C(O)Cn1c(=O)c2c3c(sc2n(Cc2ccccc2)c1=O)CCCC3	0	0[0.00184 µM]	0	0	0	0	-
O=C(COCc1cc(-c2ccc3c(c2)OCO3)on1)N1CCN(c2ccccc2)CC1	40	0	0	10µM	0	0	0
CC(C)CNC(=O)c1noc2c1CCCC2	51	0	0	0	0	0	0
CCO[C@@H]1OC(C(=O)N2CCN(Cc3ccccc3)CC2)=C[C@H](C)[C@H]1CCCO	0	?	0	?	0	0	-
COc1ccc(NC(=O)c2cccnc2Nc2ccc(OC)cc2)cc1	42	0	0	?	?	0	0
Cc1nnc(N2C(=O)C(=O)/C(=C(/O)c3ccc4c(c3)OCCO4)C2c2ccc([N+](=O)[O-])cc2)s1 (stereo not drawn)	44	0	0	?	-	-	0
O=C(c1ccc(F)cc1)N1CCN(c2cnn(-c3ccccc3)c(=O)c2Cl)CC1	0	0	0	0	?	0	-
O=C(Nc1ccccc1)c1cc(C2CCCCN2C(=O)c2ccc3c(c2)CCO3)on1 (stereo not drawn)	-	-	-	-	-	0	-
SMILES	Shiga toxin inh	Pf growth 48h	CHX counter-1	Pf growth 96h	HCV inh	AMA1-RON2 inh	CHX counter-2
COc1ccc(C)cc1NC(=O)c1ccc(S(=O)(=O)N2CCCCC2)cc1	25	?	0	0	0	0	0
CC1(C)OC(=O)C(=NNc2ccccc2)C(=O)O1	36	0	0	0	0	0[11.6 µM]	0
Cc1nc(N2CCN(C(=O)c3ccco3)CC2)nc2c1C(=O)CCC2	36	0	0	?	0	0	?
O=C(Nc1nc(N2C(=O)c3ccccc3C2=O)n(-c2ccccc2)n1)c1ccccc1	35	0	0	0	0	0	0
CCC1(O)CC(c2ccccc2)=NN1C(=O)c1ccccc1F (stereo not drawn)	-	-	-	-	0	0	-
O=C(Nc1ccc2oc(-c3ccccc3)nc2c1)c1ccc2c(c1)OCCO2	43	0	0	0	10µM	0	?
COc1cc(C(N)=O)ccc1OCc1ccccc1	0	0	0	0	0	0	-
CC(=O)Nc1ccc(NC(=O)COC(=O)c2c3c(nc4ccccc24)CCN(Cc2ccccc2)C3)cc1	22	10µM	0	5.9µM	13µM	0	0
CCc1nc2ccc(C(=O)NCCOc3ccc(OC)cc3)cn2c1N(CCC(C)C)CCN(C)C	-	-	-	-	-	0	-
Cc1ccc(N2CCN(C(=S)Nc3ccc(Cl)cc3)CC2)cc1	0	0	0	0	0	0	-
CNc1ccc(/C=C(\CCC(=O)O)c2nc3ccccc3s2)cc1[N+](=O)[O-]	65	0	0	?	0	0	0
CC1Cc2ccccc2N1Cc1cc(=O)n2ccsc2n1 (stereo not drawn)	25	?	0	13µM	?	0	0
Cc1nn(-c2ccc(Cl)cc2)c(N)c1C(O)(CSc1nccn1C)C(F)(F)F (stereo not drawn)	69	?	0	0	0	0	0
O=C1Cc2cc([N+](=O)[O-])ccc2N1c1c(Cl)cccc1Cl	64	4.7µM	0	0	0	0	0
CCCCCCCCSc1nnc2[nH]c(=O)cc(N)n12	0	0	0	0	0	0	-
CC(=O)Nc1ccc(S(=O)(=O)N2CCN(S(=O)(=O)c3ccccc3)CC2)cc1	0	?	0	?	0	0	-
O=C(/C=C/c1ccc(Cl)cc1)NC(=S)Nc1ccc(CN2CCOCC2)cc1	0	0	0	?	0	0	-
CCOc1cc(C(=O)OCC(=O)N(C)c2ccccc2)cc(OCC)c1OCC	0	0	0	0	?	0	-
Cc1sc(NC(=O)C2CCCC2)c(C#N)c1C	19	0	0	0	0	0	0
CC1CCC(NC(=O)CSc2nncs2)CC1 (stereo not drawn)	-	?	-	0	0	0	-
O=C(c1cccnc1)c1cc2ccccc2[nH]1	+	0	0	0	0	0	0
CCN1CCN(C(=O)c2ccc3c(=O)n(CCC4=CCCCC4)c(=O)[nH]c3c2)CC1	29	?	0	0	?	0	?
CCOc1ccc(/C(C)=N/NC(=O)c2nnn(-c3nonc3N)c2-c2cccs2)cc1	0	0	0	0	?	0	-
COCCOc1ccc(C(F)(F)F)cc1NC(=O)COC(=O)c1cc[n+]([O-])cc1	-	?	-	0	0	0	-
O=C(NCCO)c1cc(-c2cc(C(=O)NCCO)c3ccccc3n2)nc2ccccc12	0	0	0	0	0	0	-
CC1(C(=O)NS(=O)(=O)c2cccc(C#N)c2)CCN1C(=O)Cc1ccccc1 (stereo not drawn)	-	-	-	-	-	0	-
CCOc1ccc(NC(=O)NC2CCS(=O)(=O)C2)cc1 (stereo not drawn)	0	0	0	0	0	0	-
